# M1 PAM parental = nonselective calcium activators in parental CHO-K1 cells, primary screen, counter-screen for M1 PAM project, cell-based, Fluo-8 calcium fluorescence, full deck, 1536-well. AID 602247, 2012. ATP EC20; 0% at ATP EC20, 100% at ATP max. activation, % at 3 µM. actives 0.02% (n = 360,000);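 active means activation above the run cutoff, the mean activation of all test compounds plus 3 SD, cut at about 40% in these data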;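 further: peak over basal fluorescence ratio in a 140 s read after ATP addition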
# CHO-K1 Ca antag = counter-screen for M1 antagonists: effect in parental CHO-K1 cells. ATP-induced calcium, Fluo-8 fluorescence. inhibition, % at 3 µM. actives 0.6% (n = 360,000);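 active means inhibition above a per-plate cutoff, the plate's mean sample inhibition plus 3 SD, cut at about 24% in these data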;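 further: 0% = DMSO plus EC80 ATP and 100% = DMSO alone without ATP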
# CHRM1 agonist = human M1 muscarinic receptor agonists, primary screen, Fluo-8 calcium fluorescence, CHO-K1 cells, HTS; activation, % at 3 µM; AID 588814, 2011; CHO-K1 hM1, agonist mode; 0% DMSO, 100% acetylcholine EC100; actives 0.33% (n = 360,000); Muscarinic acetylcholine receptor M1 (Homo sapiens), P11229;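 active means activation above the run's mean compound activation plus 3 SD, cut at about 16% in these data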;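 further: peak over basal fluorescence ratio within a 140 s kinetic read after compound addition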
# Target sequence (P11229 whole entry, looked up): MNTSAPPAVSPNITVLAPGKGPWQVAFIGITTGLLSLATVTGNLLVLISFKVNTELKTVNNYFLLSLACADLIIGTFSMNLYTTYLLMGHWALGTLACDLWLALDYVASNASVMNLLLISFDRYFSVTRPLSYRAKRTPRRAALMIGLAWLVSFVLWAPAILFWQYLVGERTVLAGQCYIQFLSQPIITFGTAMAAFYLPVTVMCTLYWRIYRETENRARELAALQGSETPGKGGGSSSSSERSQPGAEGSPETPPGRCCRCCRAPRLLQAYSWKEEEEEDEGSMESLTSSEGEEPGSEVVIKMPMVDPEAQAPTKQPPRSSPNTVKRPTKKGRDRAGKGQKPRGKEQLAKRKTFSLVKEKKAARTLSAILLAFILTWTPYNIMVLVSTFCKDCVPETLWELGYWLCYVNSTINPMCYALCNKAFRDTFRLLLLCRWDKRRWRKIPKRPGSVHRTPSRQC
# M1 antag = human M1 muscarinic receptor antagonists, primary screen, CHO-K1 cells, Fluo-8 calcium fluorescence, 1536-well | CHO-K1 hM1, ACh EC80 antagonist | AID 588852, 2011 | actives 1.3% (n = 360,000) | inhibition, % at 3 µM | Muscarinic acetylcholine receptor M1 (Homo sapiens), P11229;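 active means percent inhibition above its own plate's cutoff, namely the mean of that plate's compound wells plus 3 SD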;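 further: peak over basal fluorescence ratio during 140 s after agonist addition; 0% = ACh EC80 plus DMSO and 100% = DMSO alone without agonist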
# CHO-K1 Ca ag = counter-screen for M1 agonists: effect in parental CHO-K1 cells; AID 602248, 2012; actives 0.48% (n = 360,000); activation, % at 3 µM; Fluo-8 calcium fluorescence; scaled to maximal ATP response, vehicle zero; in the data active means activation above about 15%;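 further: untransfected CHO-K1 host cells lacking M1 receptor as counterscreen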
# CHRM1 PAM = human M1 muscarinic receptor positive allosteric modulators, primary screen, CHO-K1 cells, Fluo-8 calcium fluorescence, 1536-well. Muscarinic acetylcholine receptor M1 (Homo sapiens), P11229. CHO-K1 hM1, ACh EC20; 0% = ACh EC20, 100% = maximal ACh. activation, % at 3 µM. actives 0.088% (n = 360,000); in the data active means activation above about 19%, passing the limit was not always enough
# Active calls of the source: *; . = no result shown. Sampled rows, rich in hits. Any-hit rate of the full collection: about 2.3%.
SMILES,M1 PAM parental,CHO-K1 Ca antag,CHRM1 agonist,M1 antag,CHO-K1 Ca ag,CHRM1 PAM
COc1ccc(N2CCN(CC(O)COC(c3ccc(F)cc3)c3ccc(F)cc3)CC2)cc1 (stereo not drawn),10.7,-15.1,-10.7,38.6*,0.1,-13.6
COc1ccccc1NC(=O)CSc1nc2ccccc2cc1Cc1ccccc1,41.7*,-10.7,-6.1,1.4,0.8,-0.7
C(=C\c1ccccc1)/CN1CCN(C(c2ccnc3ccccc23)c2nnnn2C2CCCCC2)CC1 (stereo not drawn),14.9,-20.3,-7.2,17.1,-0.1,-25.7
CCCc1nnc(NC(=O)CSc2nc3ccccc3[nH]2)s1,-13.8,30.5*,-3.1,-7.9,-0.5,-3.4
COc1cccc(N2CC(C(=O)Nc3nnc(SCc4ccccn4)s3)CC2=O)c1 (stereo not drawn),24.7,-13.9,-2.2,10.9,1.6,-5.3
N#CC(CC(=O)OCc1ccccc1)NC(=O)OCc1ccccc1 (stereo not drawn),-2.0,-0.2,-7.5,-4.2,0.5,-1.3
Cc1cccnc1CN1CCN(Cc2nc(C(c3ccccc3)c3ccccc3)no2)CC1,5.4,-2.0,-8.2,71.1*,0.9,-26.3
COc1cccc(CNc2nc3cc(-c4ccsc4)sc3c(=O)n2C)c1OC,7.5,2.4,1.7,2.9,5.2,-7.2
O=C1CC(c2ccc(F)cc2)CC(O)=C1C=NCCN1CCNCC1 (stereo not drawn),-5.0,12.8,-5.5,3.8,0.0,-10.3
Cc1cc([N+](=O)[O-])ccc1NCc1ccc2c(c1)OCCO2,11.8,-6.0,-0.8,-21.2,1.6,15.3
COc1ccc(NC(=O)c2cc(C3CCCCN3S(=O)(=O)c3ccc(F)cc3F)on2)c(C)c1 (stereo not drawn),10.5,-3.3,-5.6,-11.7,2.2,0.5
COc1ccccc1COc1cccn2c(N(C)C(=O)CCC3CCCC3)c(C)nc12,17.1,-1.1,-7.3,25.1,3.7,-26.8
CSc1cccc(NC(=S)N(CCCN2CCCC2)Cc2cccs2)c1,25.8,-17.8,-7.0,36.4*,2.9,-24.0
O=C1N[C@@H](c2ccccc2)COC(=O)[C@@H](Cc2ccc(F)cc2)CC/C=C/C[C@H]1CC(=O)N(CCO)Cc1ccccc1,-3.3,11.3,2.3,28.1*,7.5,-10.1
Cc1cc(C)c(O)c(NC(=S)NC(=O)Cc2ccccc2)c1,20.2,-6.1,18.9*,-10.9,7.4,8.0
C[C@H]1CN([C@@H](C)CO)S(=O)(=O)c2ccc(Br)cc2O[C@@H]1CN(C)Cc1cccc(F)c1,13.6,-10.3,-4.9,-9.7,-0.1,2.8
CCCNC(=O)C1(C)CCCN(Cc2ccc(-c3ccccc3)o2)C1 (stereo not drawn),11.4,-11.9,-8.0,1.6,0.7,-5.1
Nc1ncnn1Cc1ccccc1,-6.4,-5.6,-1.4,-11.1,0.6,8.1
CN(C)CCOCCOc1ccc(Cl)cc1C(C)(C)C,8.7,-16.4,-5.4,26.6,4.1,-6.6
O=C(Nc1cc(=O)c2ccccc2o1)N1CCCCC1,15.1,3.4,-1.2,8.0,2.6,4.5
O=C(Nc1ccccc1C(=O)Nc1nnc(C(F)(F)F)s1)c1ccccc1Cl,-24.6,27.0*,10.5,34.3*,28.0*,-12.1
COc1cccc(CN(C)C(=O)c2cccc(S(=O)(=O)N3CCN(c4ccc(F)cc4)CC3)c2)c1OC,-21.7,10.8,-2.4,28.1*,9.7,-10.3
Cn1ncc(Oc2ccc([N+](=O)[O-])cc2)c(Cl)c1=O,2.8,6.8,-2.7,-2.0,15.3*,5.7
Cc1ccc(/C=C2\SC(=S)N(CCC(=O)NNC(=O)c3cccc(O)c3)C2=O)cc1,15.2,14.4,-0.7,31.6*,5.3,-9.3
COc1cccc(/C=N/Nc2ncnc3scc(-c4ccccc4)c23)c1O,0.6,1.5,-4.2,34.0*,6.5,-16.9
SMILES,M1 PAM parental,CHO-K1 Ca antag,CHRM1 agonist,M1 antag,CHO-K1 Ca ag,CHRM1 PAM
CCC(C#CCN1CCCCC1)(CC)OCCC#N,14.6,-15.1,-6.0,62.6*,0.2,-22.1
C[C@@]12C(=O)Nc3ccc(Cl)cc3C(=O)N1[C@H]1c3cc(Cl)ccc3OC[C@@H]1[C@@H]2c1ccccc1,-22.9,1.4,-4.6,17.9,-0.2,-11.4
CC1(C)CC(=O)C(C=Nc2ccccc2C(=O)O)=C(O)C1,12.5,0.3,-6.1,-4.5,-0.3,9.4
CCOC(=O)[C@]12CCC=C1N(Cc1ccc3c(c1)OCO3)C(=O)[C@H](CC(=O)N1CCC(c3ccccc3)CC1)C2,23.6,-32.1,.,.,1.0,.
CC1(c2ccccc2)NC(=O)N(CC(=O)NCc2ccc3c(c2)OCO3)C1=O (stereo not drawn),7.0,-7.5,-4.3,-4.5,0.6,7.8
COc1ccc2[nH]cc(CCNC(=O)COc3cc(C)cc4oc(=O)cc(C)c34)c2c1,-16.9,11.3,-1.5,31.1*,3.9,-23.6
COc1ccc2[nH]c3c(NCCC4=CCCCC4)ncnc3c2c1,-12.1,13.8,0.0,22.9,15.1*,-9.1
O=C(CNc1cccc(S(=O)(=O)N2CCCC2)c1)Nc1cccc(Br)c1,-15.6,4.5,3.2,8.0,18.8*,-4.6
CN1CCC(N2CCN(C3CN(CCc4ccccc4)S(=O)(=O)C3)CC2)CC1 (stereo not drawn),15.0,4.2,-6.2,-7.9,1.0,9.8
c1ccc(COc2ccc(OCCCCN3CCCC3)cc2)cc1,25.3,-8.2,-3.7,35.4*,7.2,-20.6
CCOc1ccc(C(=O)Cn2cnc3ccccc3c2=O)cc1,-2.1,-18.6,-8.1,28.5*,1.9,-11.6
O=C(NCCC1=CCCCC1)c1[nH]c(C(F)(F)F)nc1-c1ccccc1,13.2,-12.5,6.5,-14.9,12.0,-6.2
O=C(OC1CC2CC1[C@H]1CCCCN1C2=O)N1CCC(c2ccccc2)CC1 (stereo partly drawn),8.6,-9.1,.,.,1.7,.
Cc1ccc(Sc2ccc(NC(=O)CCN3C(=O)NC4(CCCC4)C3=O)cc2)c(C)c1,15.7,2.6,-4.9,35.0*,3.8,-14.0
Nc1ncnc2c1ncn2[C@@H]1O[C@H](C(=O)NCc2ccc(OC(F)(F)F)cc2)[C@@H](O)[C@H]1O,-3.4,-5.3,2.2,-24.8,0.4,0.0
CCn1c(SCC(=O)NCc2ccccc2)nc2c(c1=O)SC(C)C2 (stereo not drawn),-9.3,32.4*,-0.4,-1.9,-0.2,8.9
COCCN1C(=O)CCC1(C)C(=O)Nc1c(C)cccc1C (stereo not drawn),-8.6,25.8*,11.5,21.5,0.1,0.9
Oc1ccc(C[C@H]2CNC(=S)N2CC2CCCN2C[C@H](Cc2ccccc2)N2C[C@H](Cc3ccc(O)cc3)N(CC3CCCCC3)C2=S)cc1 (stereo partly drawn),-0.5,11.0,-1.5,10.5,0.2,-5.1
OC[C@@H]1CN(Cc2ccc(F)cc2)C[C@H](n2cnc3c(N4CCCC4)ncnc32)O1,1.2,-4.5,2.5,-17.9,0.9,10.2

# Source: PubChem
